Test results from PubChem BioAssay AID1259423 (Fisher Drug Discovery Resource Center, 2018).
Where “and” joins values, the source holds several entries; their conditions need not be identical. Equal values may be shown once. In all, about 270,000 compounds went through this assay and about 410 (0.15%) were called active. Cut-off read from the data, not from the text of the source: active = activation above about 40%; inactive = the rest, inconclusive results apart. Shown is part of a subset that was picked to be rich in actives. The source holds several records for some structures; these can differ, active in one and inactive in another.

System: Aedes aegypti neuropeptide Y-like receptor 7 (NPYLR7)
Assay: agonists of mosquito NPYLR7 receptor, primary screen, cell-based, Aedes aegypti, calcium fluorescence, mosquito biting behavior (AID 1259423);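 note: 0% = vehicle and 100% = reference agonist at the receptor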
Details: HEK293T NPYLR7/Galpha15, GCaMP6s calcium fluorescence, at 10 µM, stronger effect = higher value
[1] = measured here: Max-Min RFU normalised activation

Compound | activation | activation [1]
Cc1c(-c2ccccc2)c(=O)oc2c3c(ccc12)OCN(Cc1cccnc1)C3 | -8.96% (inactive) | -15.9%
COc1cc(C=C2C=c3c(O)cccc3=C2O)cc(Cl)c1O | 203% (active) | 183%
CC1(C)SC2C(NC(=O)COc3ccccc3)C(=O)N2C1C(=O)O (configuration not stated) | -1.02% (inactive) | -6.97%
O=C(Nc1cc(F)c(N2CCCC2)c(F)c1)C1Cc2ccccc2O1 (configuration not stated) | 2.58% (inactive) | 0.532%
CC1CN(c2ccc(/C=C(\C#N)c3nc4ccccc4[nH]3)o2)CC(C)O1 (configuration not stated) | 81.4% (active) | 110%
Oc1ccc(-c2onc3ccc(Cl)cc23)cc1 | 112% (active) | 227%
CC(C)c1ccc(C2CC(c3ccccc3)=Nc3ncnn32)cc1 (configuration not stated) | 4.24% (inactive) | 2.65%
CCOC(=O)Nc1cc(=O)c2cc(C)ccc2o1 | 0.463% (inactive) | -6.18%
Cc1cc(C)cc(C(O)C(F)(F)F)c1 (configuration not stated) | 4.04% (inactive) and 3.71% (inactive) | 3.27% and 11.4%
COc1ccc(CC(=O)OCc2ccc(COC(=O)Cc3ccc(OC)c(OC)c3)cc2)cc1OC | -2.95% (inactive) | -6.45%
COc1c(C=NNC(=O)c2cc(Br)ccc2O)sc2ccccc12 | -6.22% (inactive) | -11.5%
CCCc1nc(N2CCCN(c3ncccn3)CC2)c2cnn(C)c2n1 | -2.57% (inactive) | -6.77%
COc1ccc(-c2cccc(-c3nnc(C)s3)c2)c(OC)c1 | 2.95% (inactive) | 1.01%
COc1cccc(CSc2nnc(CNC(=O)Nc3cc(OC)cc(OC)c3)n2-c2ccc([N+](=O)[O-])cc2)c1 | 22.3% (inactive) | 16.8%
O=c1oc2c(CN3CC4CC(C3)c3cccc(=O)n3C4)c(O)ccc2cc1-c1nc2ccccc2s1 (configuration not stated) | 303% (active) | 372%
O=c1oc2c(Cl)cc(Cl)cc2cc1-c1nnc(Nc2ccccc2F)s1 | 3.96% (inactive) | 1.58%
Cc1ccc(Sc2ncccc2C(=O)N2CCN(c3nccc(-c4cccc(C(F)(F)F)c4)n3)CC2)cc1 | 14% (inactive) | 18.9%
Cc1ccn(-c2ccc(NC3CC4CCC3O4)nn2)n1 (configuration not stated) | 7.09% (inactive) | 3.85%
COc1ccc(C2SCCN2C(=O)c2cc3cc(Br)ccc3oc2=O)cc1 (configuration not stated) | 1.99% (inactive) | -4.59%
C/C=C/c1cc(C(=O)N2CCN(CCO)CC2)cc(OC)c1OC | 2.68% (inactive) | 0.348%
N#CC(=C(O)CSc1ccc2c(c1)OCCO2)c1nc2ccccc2[nH]1 | 5.29% (inactive) | 3.43%

Compound | activation | activation [1]
COc1ccc(C)c2sc(N(Cc3ccccc3)C(=O)c3ccc([N+](=O)[O-])o3)nc12 | 3.04% (inactive) | 0.795%
O=c1[nH]c(=O)n(Cc2cccc(OC(F)F)c2)cc1Cl | 0.422% (inactive) and -19.6% (inactive) | -0.254% and -21%
C/C(=N/Nc1nc2c(s1)CCCC2)c1ccc(Cl)cc1 | 0.513% (inactive) | 5.88%
O=C1CCC(C(=O)N(Cc2ccc(F)cc2)C2CC2)=NN1c1ccccc1 | 2.48% (inactive) | 1.4%
N#Cc1cc(Cl)c(Cl)cc1C#N | 9.21% (inactive) | 8.51%
O=[N+]([O-])c1c(Nc2ccccc2)[nH]c2ccccc12 | 15.3% (inactive) | 12.9%
Nc1c(Oc2ccccc2)cc(Nc2ccccc2)c2c1C(=O)c1ccccc1C2=O | -6.94% (inactive) | -5.96%
Cc1nn(-c2ccc(F)cc2F)c(C)c1CCC(=O)N1Cc2cccc3cccc(c23)C1 | 4.97% (inactive) | 3.44%
O=C(O)CCC(=O)Nc1nc2c(s1)CCCC2 | 1.28% (inactive) | -0.361%
Cc1ccc(Cl)cc1NC(=O)CN1C(=O)c2ccc([N+](=O)[O-])cc2C1=O | -3.83% (inactive) | -10.3%
Cc1ccc(CNc2oc(-c3ccc(S(=O)(=O)N(C)Cc4ccccc4)cc3)nc2C#N)cc1 | -0.355% (inactive) | 4.09%
CCOc1ccc(C(=O)Nc2sc3c(c2-c2nc4ccccc4s2)CCN(C)C3)cc1 | 105% (active) | 107%
N#CC1C(=N)SC(=N)C(C#N)C1c1ccco1 (configuration not stated) | -5.34% (inactive) | -2.82%
COc1cc(OC)c(OC)cc1/C=C1/SC(=S)NC1=O | -3.39% (inactive) | -7.58%
CC(C(=O)O)N1C(=O)/C(=C/c2ccc(N(C)C)cc2)SC1=S (configuration not stated) | 64.5% (active) | 54.2%
N#C/C(=C/c1cn(-c2ccccc2)nc1-c1ccco1)c1nc2ccccc2c(=O)[nH]1 | 11.8% (inactive) | 10.5%
COc1ccc(C(=O)NCCn2ncc3c(=O)n(Cc4cccc(C)c4)cnc32)cc1 | -1.65% (inactive) | -7.02%
CC(C)c1ccc(C(=O)NCc2ccccc2CS(=O)(=O)N2CCOCC2)cc1 | -3.68% (inactive) | -3.21%
CC(C)CNC(=O)c1ccc2c(=O)n(Cc3ccccc3)c3nn(CC(N)=O)c(=O)n3c2c1 | 2.33% (inactive) | -0.424%
C=C(C)Cn1c(C2CC(=O)N(c3ccccc3CC)C2)nc2ccccc21 (configuration not stated) | -1.84% (inactive) | 23.5%
COC(=O)Cn1cc(C=C(C#N)C(=O)NCCc2c[nH]c3ccccc23)c2ccccc21 | 1.04% (inactive) | 1.01%

Compound | activation | activation [1]
COc1ccc(CN(Cc2nc(C(=O)O)co2)C(C)c2ccccc2)c(OC)c1 (configuration not stated) | 10.6% (inactive) | 6.62%
c1ccc(Nc2nc(-c3ccco3)nc3ccccc23)cc1 | -1.91% (inactive) | 4.58%
Cc1nc2c(=O)n(CC(=O)Nc3ccc(F)cc3)nc(-c3ccc(F)cc3)c2s1 | -3.19% (inactive) | -5.39%
Cc1nc(N)sc1C(=O)N/N=C1\CCn2cccc21 | 4.89% (inactive) | 3.57%
COC(=O)C1=C(NC(=O)CSCc2ccccc2)CCS1 | -1% (inactive) | -1.58%
O=C1OCCN1Cc1nc(CCc2ccccc2)nn1-c1ccccn1 | -2.22% (inactive) | -8.03%
O=C(c1ccc(-n2cnnn2)cc1)N1CCCC(N2CCCC2)C1 (configuration not stated) | 6.38% (inactive) | 2.39%
O=C1NC(c2ccc(Cl)cc2)C(C(=O)c2ccccc2)C(O)(C(F)(F)F)N1 (configuration not stated) | -3.23% (inactive) | -4.42%
O=c1c2ccccc2sn1CN1CCN(c2ccc(C(F)(F)F)cn2)CC1 | 10.9% (inactive) | 3.72%
Cc1csc(=Nc2ccccc2)n1C1CCCC1 | 1.06% (inactive) | 7.29%
Fc1ccc(N2CCC(N3CCCC(Nc4ccccc4)C3)CC2)cc1 (configuration not stated) | -4.09% (inactive) and -0.074% (inactive) | -9.41% and 0.61%
CCCCN(C)C(=O)c1cnn(-c2ccccc2)c1 | 0.0336% (inactive) | -1.33%
C(=C\c1nn2c(CN3CCCCC3)nnc2s1)/c1ccccc1 | 1.3% (inactive) | 0.534%
O=C1NC(c2ccc3c(c2)OCO3)C(C(=O)c2ccccc2)C(O)(C(F)(F)F)N1 (configuration not stated) | 42.8% (active) | 72%
CCC(N)(C(=O)OC)c1ccccc1 (configuration not stated) | 8.89% (inactive) | 3.04%
COC(=O)C1Cc2ccccc2CN1Cc1cccc(C(=O)N(C)C)c1 (configuration not stated) | 1.77% (inactive) | -13.5%
NC(=O)[C@@H]1CN2CCN(C(=O)c3ccco3)C[C@@H]2[C@H]1c1ccccc1 | 2.73% (inactive) | 0.0894%
C/C=C\COC1CCCN(C(=O)COc2ccc(Cl)cc2)C1 (configuration not stated) | -4.16% (inactive) | -5.2%
O=c1[nH]c(Cn2nnc3ccccc3c2=O)nc2ccccc12 | -3.31% (inactive) | -3.64%
CN(C)CC1(O)CCCN(C(=O)c2ccc(N3CCCC3=O)cc2)C1 (configuration not stated) | -3.42% (inactive) | -7.14%
CC(C)N(CC1CCC(=O)N1)C(=O)c1cc(Cl)c[nH]c1=O (configuration not stated) | -1.21% (inactive) | -6.03%

Compound | activation | activation [1]
CCC(=O)Nc1cccc(OCC(=O)N2CCCC2c2nonc2C)c1 (configuration not stated) | -16.1% (inactive) | -16.7%
COc1cccc(OC)c1-c1cnnc(NCCN2CCCc3ccccc32)n1 | 19.3% (inactive) | 11.8%
Cc1nc2ccccc2c(=O)n1N=Cc1ccc(OCc2ccccc2)cc1 | -6.32% (inactive) | -12.4%
COc1cc(C=C2SC(=S)NC2=O)cc(Br)c1O | 668% (active) | 942%
COc1ccc(OCC(O)CN(Cc2cccn2C)CC2CCCO2)cc1 (configuration not stated) | 18.8% (inactive) | 19.6%
CC(c1cccs1)N(C)C(=O)c1n[nH]c(C2CC2)c1Br (configuration not stated) | -2.08% (inactive) | 0.622%
CCC(CO)[n+]1c(C)cc(C=C2Sc3ccccc3N2CC)cc1C (configuration not stated) | 56.5% (active) | 44.4%
CC(Oc1ccccc1)C(=O)N[C@@H]1C(=O)N2[C@@H]1SC(C)(C)[C@@H]2C(=O)O (some centres not stated) | -1.06% (inactive) and 61.5% (active) | -1.47% and 49.3%
COCCN(Cc1cc(NC(=O)c2cccc(F)c2)ccc1N(C)C)C(=O)NC(C)(C)C | -2.37% (inactive) | -0.561%
CCC1CCCCN1C(=O)CSc1c(C)[nH]c2ccccc12 (configuration not stated) | -1.59% (inactive) | -2.64%
Cn1nc(C(=O)N2CCCC(COc3ccccc3F)C2)ccc1=O (configuration not stated) | 11.1% (inactive) | 4.67%
C=CCN(Cc1csc(COc2ccc(C)c(C)c2)n1)C(=O)c1cccc(OC)c1 | -4.71% (inactive) | 3.47%
CCCN(C(=O)Cn1nc(C)c2ccccc2c1=O)[C@@H]1CCCC[C@H]1O | 0.206% (inactive) | -0.142%
O=C(Nc1ccc(N2CCC(Cc3ccccc3)CC2)c(C(=O)NCc2ccc(F)cc2)c1)c1cccc([N+](=O)[O-])c1 | -3.24% (inactive) | 7.02%
O=C(O)C1CC2CCCC(C1)C2=O (configuration not stated) | 2.14% (inactive) | 1.09%
Cc1ccc(CN(CCN2CCOCC2)CC(O)c2ccccc2)s1 (configuration not stated) | 1.67% (inactive) | 15.8%
COc1ccc(N2C(=O)/C(=C\c3ccc(N(C)C)cc3)SC2=S)cc1 | -3.18% (inactive) | -7.36%
Clc1ccc(-c2noc3c2CN(CCn2cc(Cl)cn2)CC3)cc1 | 74.9% (active) | 54.3%
